# Source: PubChem (National Center for Advancing Translational Sciences (NCATS))
# PLK1 PBD inh: qHTS for Inhibitors of PLK1-PDB (polo-like kinase 1 - polo-box domain): Primary Screen. 2.8% of 360,000 active. Plk1 PBD binding of FITC phosphopeptide, fluorescence polarization. Serine/threonine-protein kinase PLK1 (Homo sapiens), P53350. Potency, µM, for the others: max response, negative = inhibition, actives largely listed as inhibitors; note: potency is the fitted concentration of half-maximal effect; series mostly up to about 57 µM; nearly all actives have a fitted effect of over 65% in size
# Mm-Cpn inhibitor: Inhibitors of TCP-1 ring complex (TRiC) of Methanococcus maripaludis (MmCpn): qHTS. Chaperonin Mm-Cpn (Methanococcus maripaludis). purified Mm-Cpn ATPase, ADP Transcreener TR-FRET. Potency, µM (highest dose often 76.9 µM), for inactives: at the top dose activity, negative = inhibition, most hits filed as inhibitors. 0.031% of 330,000 active. AID 504842, 2011; note: potency is the fitted concentration of half-maximal effect; nearly all actives have a fitted effect of over 80% in size
#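 Compound-treated chaperonin, 25 nM final, turns over 10 uM ATP at 37°C for 30 min following a 10 min preincubation; ADP generated competes with ADP-d2 for Eu-cryptate antibody, lowering FRET.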
# Sfp PPTase inh: qHTS Assay for Inhibitors of Bacillus subtilis Sfp phosphopantetheinyl transferase (PPTase); AID 1490, 2009; Potency, µM, for the others: largest response in the series, negative = inhibition, usual class: inhibitors; 3.5% of 310,000 active; 4'-phosphopantetheinyl transferase ffp (Bacillus subtilis), Q9F4F7; Biochemical Sfp PPTase activity, qHTS;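 note: the enzyme is Sfp with the accession as filed and its product quenches rhodamine fluorescence; potency is the fitted concentration of half-maximal effect; 0% = enzyme reaction without inhibitor and -100% = no enzyme wells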
#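 Reaction rates are the 30-min fluorescence difference (ex 525, em 598 nm) in wells containing 15 nM Sfp, 5 uM rhodamine-CoA and 12.5 uM BHQ-2-YbbR at pH 7.6 with 10 mM MgCl2.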
# CCT modulator: High-Throughput Screening for Modulators of Cytosolic Chaperonin Activity; purified chaperonin ATPase assay, HTRF ADP detection, 30 min; AID 651819, 2012; activity change, % (no concentration beside the values), hits read low; 0.3% of 360,000 active; in the data active = activity change below about -30%
#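 TRiC (40 or 20 nM final, by batch activity) in 30 mM Tris pH 7.4, 100 mM KCl, 5 mM MgCl2, 1 mM DTT was treated with compound at 76 uM single dose, then 10 uM ATP, 30 min at 37 °C. ADP was read by HTRF Transcreener.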
# VDR inhibitor: Inhibitors of the vitamin D receptor (VDR): qHTS; Vitamin D3 receptor (Homo sapiens), P11473; Potency, µM, for inactives: max response, negative = inhibition, most hits filed as inhibitors; VDR-SRC2-3 peptide fluorescence polarization, 2 h; 0.93% of 400,000 active; AID 504847, 2011; note: potency is the fitted concentration of half-maximal effect
#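 After 23 nl compound addition and a short centrifugation, plates sat for 2 hours at ambient temperature; polarization of fluorescence then indicated loss of VDR binding to peptide SRC2-3.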
# G9a inh: qHTS Assay for Inhibitors of Histone Lysine Methyltransferase G9a. Histone-lysine N-methyltransferase EHMT2 (Homo sapiens), Q96KQ7. G9a H3K9 monomethylation, AlphaScreen, 2 h. Potency, µM (titrated, usually from 102 µM), for the others: at the top dose activity, negative = inhibition, most hits filed as inhibitors. 8.8% of 350,000 active. AID 504332, 2011; note: potency is the fitted concentration of half-maximal effect; nearly all actives have a fitted effect of over 75% in size
# Target sequence (Q96KQ7 913-1193 limits assumed): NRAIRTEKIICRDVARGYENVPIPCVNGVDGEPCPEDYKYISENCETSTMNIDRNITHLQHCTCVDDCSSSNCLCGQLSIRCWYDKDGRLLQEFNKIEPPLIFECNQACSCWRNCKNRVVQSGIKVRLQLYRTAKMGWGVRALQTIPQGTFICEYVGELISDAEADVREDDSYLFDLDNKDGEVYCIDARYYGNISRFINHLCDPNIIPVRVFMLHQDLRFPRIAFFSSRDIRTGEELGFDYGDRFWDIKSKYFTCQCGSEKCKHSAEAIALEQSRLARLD
#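 AlphaScreen detection with an anti-monomethyl H3K9 antibody quantified product after a 2 h room-temperature reaction containing 500 nM biotinylated H3K9 peptide, 20 µM SAM and 20 nM enzyme, which had been preincubated 15 min with compound.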
# TbPYK confirm: qHTS of Trypanosoma Brucei Inhibitors: Confirmatory Assay for Cherry-picked Compounds; shares compounds with PLK1 PBD inh; recombinant TbPYK, Kinase-Glo ATP luminescence; Potency, µM (top dose mostly 76.9 µM), inactives show at the highest dose activity change, negative = inhibition, hits mostly inhibitors; 67% of 890 active; note: potency is the fitted concentration of half-maximal effect; nearly all actives have a fitted effect of over 70% in size
# TbPYK ADP-Glo: qHTS of Trypanosoma Brucei Inhibitors: Orthogonal Assay for Cherry-picked Compounds. shares compounds with PLK1 PBD inh. recombinant TbPYK, ADP-Glo luminescence, 60 min. Potency, µM (top dose mostly 76.9 µM), inactives show top-dose activity change, negative = inhibition, most hits filed as inhibitors. 62% of 890 active; note: potency is the fitted concentration of half-maximal effect; nearly all actives have a fitted effect of over 75% in size
# Starred values were filed as active, the others as inactive; u = inconclusive; x = no result shown; [ ] = dose if it differs, or a comment. An excerpt weighted towards active compounds, which were near 10% of everything screened. Unless noted, calls come from the whole dose curve; as a rule, active = well fitted curve in the direction sought with a large enough effect; inconclusive = small, poorly fitted or top-dose-only effect, or another doubt; inactive = no such curve, though single readings can be large; an effect the other way counts as inactive or inconclusive. Unless noted, % is set by controls: 0 for no effect and ±100 for the full control effect.
SMILES,PLK1 PBD inh,Mm-Cpn inhibitor,Sfp PPTase inh,CCT modulator,VDR inhibitor,G9a inh,TbPYK confirm,TbPYK ADP-Glo
Cc1nc(SCC(=O)O)c(C#N)c(C)c1CC(=O)c1ccccc1,-19%,0%,7%,0,-11%,u,5.6µM*,11µM*
Cc1ccc(Nc2ncnc3c2cnn3-c2ccccc2)c(C)c1,x,x,x,x,4%,0%[59 µM],x,x
O=C(CCN1CCc2ccccc2C(c2ccccc2)C1)c1ccc2c(c1)OCCO2 (stereo not given),3µM*,1%,45µM*,1,u,u,u,u
Cc1nc(-c2ccc(C)c(N3CCN(C(=O)Nc4cccc(Cl)c4C)CC3)c2)no1,x,x,x,x,0%,15%[59 µM],x,x
O=C(c1ccc2c(c1)N(Cc1ccccc1)C(=O)c1ccccc1S2(=O)=O)N1CCN(c2ccccn2)CC1,x,x,x,x,4%,-5%[59 µM],x,x
CCn1c(CCNC(=O)c2cccs2)nnc1SCC(=O)c1ccc(OC)cc1,u,x,x,-1,-13%,x,0.89µM*,14µM*
CC(C)(C)NC(=O)Nc1ccc(F)c(Cl)c1,-2%,0%,5%,0,-25%,6%[59 µM],x,x
Oc1cc(O)cc(/C=C/c2ccc(O)c(O)c2)c1,-13%,-9%,40µM*,0,-13%,0.67µM*,11µM*,u
CCN1CCN(CCCNC(=O)c2cc3c(=O)n(C)c4ccccc4c3s2)CC1,x,x,x,x,8%,-8%[59 µM],x,x
Nc1ccnc2c1ncn2[C@@H]1O[C@H](CO)[C@@H](O)[C@H]1O,x,x,15%,x,-2%,33%[59 µM],x,x
O=C(NCC1CCCO1)c1sc(=S)n2c1[nH]c(=O)c1ccc(C(=O)N3CCCCC3)cc12 (stereo not given),-19%,-7%,-9%,1,-25%,45µM*,u,u
CCOc1cc(-c2ccc(OC(=O)c3ccccc3)c(OC)c2)cc(=O)c2c(C)oc(C)c12,x,x,x,x,4%,u,x,x
CCN1/C(=C2\C(=O)N(C)C(=S)N2C)C=Cc2ccccc21,0%,-2%,-6%,2,0%,10µM*,u,u
C=CCN1C(=O)/C(=c2\sc3nc(=O)c(Cc4ccccc4Cl)nn3c2=O)c2ccccc21,12µM*,-2%,11µM*,2,35µM*,11µM*,35µM*,40µM*
Cc1nc2ccc(NC(=O)c3ccc(Cl)nc3)cc2s1,3%,1%,11%,1,6%,u,x,x
C/C(Cc1ccccc1)=N\NC(=O)c1cccnc1,-4%,-4%,2%,-2,-8%,-9%[59 µM],x,x
CCOc1ccc(CNC(=O)c2ccc3nc(Cc4ccc(OC)cc4)oc3c2)cc1OC,x,x,x,x,0%,u,x,x
CCN(CC)Cc1cc(O)c(CN(CC)CC)cc1O,4.2µM*,0%,10µM*,0,-3%,1.3µM*,-99%,10µM*
O=C1OC(c2ccc3ccccc3c2O)(c2ccc3ccccc3c2O)c2ccccc21,4.7µM*,x,x,-1,u,x,13µM*,13µM*
CCOC(=O)c1ccc(NC(=O)N2CCOc3ccccc32)cc1,x,x,x,x,16%,7%[59 µM],x,x
CSC1=NS(=O)(=O)c2c(C)nn(C)c2S1,21µM*,-1%,6.3µM*,-3,25µM*,1.1µM*,4µM*,3.5µM*
